N370S GC mod: inhibits or activates N370S mutant glucocerebrosidase | P04062 | N370S GC spleen homogenate, 4MU-glucoside fluorescence | Potency, µM (highest dose often 59.4 µM), for inactives: at the highest dose activity change, negative = inhibition, hits mostly inhibitors | actives 0.092% (n = 330,000) | AID 2101;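 note: potency is the fitted concentration of half-maximal effect; 0% = full enzyme activity and -100% = no enzyme basal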
Glioma ERSR ind: induces the endoplasmic reticulum stress response in human glioma cells | U87-MG GRP78 promoter luciferase reporter, 16 h | Potency, µM, for inactives: at the top dose activation, hits mostly activators | actives 0.02% (n = 420,000) | AID 602332; note: potency is the fitted concentration of half-maximal effect; series mostly up to about 76 µM; % of control where 0% means no effect; nearly all actives have a fitted effect of over 35% in size
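ERSR induction read as luciferase luminescence (Bright-Glo, 10 min at room temperature) in stably transfected human U87-MG glioma cells exposed to compounds for 16 h, using GRP78 as sensor.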
CBFb-RUNX1 inh: blocks binding between human CBF-beta and RUNX1. Potency, µM (top dose mostly 59.8 µM), for inactives: top-dose activity, negative = inhibition, actives largely listed as inhibitors. 230,000 tested, under 10 active. AlphaScreen CBFb-His/RUNX1-biotin binding, biochemical. Q01196+Q13951; note: % of control where 0% means no effect
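Room-temperature protein-protein interaction test with 30 nM each of His-tagged CBF-beta and biotinylated RUNX1, 15 min with compound, then 90 min with nickel plus streptavidin beads. Signal read in AlphaScreen mode.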
Integrin act MD: activators of alpha7 integrin expression for muscular dystrophy. actives 0.064% (n = 350,000). Potency, µM (titrated, usually from 38.3 µM), for inactives: top-dose activation, actives largely listed as activators. alpha7betagal myoblasts, beta-gal FDG fluorescence, 48 h;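 note: potency is the fitted concentration of half-maximal effect; 100% = response of the positive control SU9516; nearly all actives have a fitted effect of over 60% in size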
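Alpha7betagal+/- myoblasts (passage 13) were plated 16-24 hr, then exposed to compounds (1:260 dilution of DMSO stock) for 48 hours at 37C. After MPER lysis, β-galactosidase reporter activity was read as FDG fluorescence (ex 480/em 540) after 30 minutes.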
Anesthetic bind: binds horse apoferritin like a general anesthetic. P02791. apoferritin/1-aminoanthracene competitive binding, fluorescence. Potency, µM (top dose mostly 77.5 µM), for inactives: at the highest dose activity change, negative = displacement, most hits filed as inhibitors. actives 0.074% (n = 350,000); note: potency is the fitted concentration of half-maximal effect; % is set by controls: 0 for no effect and ±100 for the full control effect; nearly all actives have a fitted effect of over 20% in size
Target sequence (P02791 2-175 limits assumed): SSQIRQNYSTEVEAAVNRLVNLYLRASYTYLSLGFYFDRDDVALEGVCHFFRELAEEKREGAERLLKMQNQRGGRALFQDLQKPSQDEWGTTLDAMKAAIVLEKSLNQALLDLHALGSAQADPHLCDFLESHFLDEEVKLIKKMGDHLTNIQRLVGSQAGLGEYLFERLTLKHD
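In PBS, apoferritin at 10 uM is loaded with 1-AMA from a 50% saturated solution. After 10 min of compound exposure at ambient temperature, reduced 535 nm fluorescence indicates probe displacement.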
ClpP mod: qHTS Assay for Activators of ClpP; ATP-dependent Clp protease proteolytic subunit (Bacillus subtilis (strain 168)), P80244; AID 651965, 2013; Potency, µM (titrated, usually from 57.5 µM), inactives show at the top dose activity change, negative = active; actives 1.9% (n = 340,000); purified B. subtilis ClpP, FRET peptide cleavage, 20 min; active = well fitted falling curve with a large enough effect; inconclusive = small, poorly fitted or top-dose-only effect; inactive = no such curve, though single readings can be large or run the other way; note: potency is the fitted concentration of half-maximal effect; the source files actives as falling curves though it sought activators and does not explain the sign; nearly all actives have a fitted effect of over 65% in size
Target sequence (P80244 whole entry, looked up): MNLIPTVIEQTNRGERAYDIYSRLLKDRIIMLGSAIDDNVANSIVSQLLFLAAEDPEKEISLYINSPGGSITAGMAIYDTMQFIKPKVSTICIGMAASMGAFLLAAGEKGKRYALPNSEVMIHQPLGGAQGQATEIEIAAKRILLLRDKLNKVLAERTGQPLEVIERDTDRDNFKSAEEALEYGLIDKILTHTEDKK
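Buffer: 100 mM Tris/HCl pH8, 100 mM KCl, 0.05% low protease BSA, 2.5% glycerol, 0.01% Tween-20. ClpP 10 microg/mL final; 20 min RT; delta FRET normalized to ADEP and DMSO controls.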
Numbers without * were called inactive; ? = inconclusive; nt = no result shown; [ ] = remark or other dose. This excerpt belongs to a sample that is enriched for hits. Unless noted, calls come from the whole dose curve; as a rule, active = well fitted curve in the direction sought with a large enough effect; inconclusive = small, poorly fitted or top-dose-only effect, or another doubt; inactive = no such curve, though single readings can be large; an effect the other way counts as inactive or inconclusive.

SMILES	N370S GC mod	Glioma ERSR ind	CBFb-RUNX1 inh	Integrin act MD	Anesthetic bind	ClpP mod
CCN1CCN(C(=S)c2ccc(-c3ccccc3)cc2)CC1	11.2µM*	-7.4%	-6.5%	10.7%	-6.4%	-3.7%
COc1ccccc1-c1ccnc(-n2ncc(C(=O)NC(c3cccnc3)C(F)(F)F)c2C)n1 (stereo not drawn)	nt	-2.2%	nt	nt	nt	nt
Cn1nnc2c(NCc3ccco3)nccc21	4.1%	0.0%	5.6%	-10.9%	-21.0%	15.8µM*
COc1ccc(CCC(=O)NCCc2csc(-c3ccc(F)cc3)n2)cc1	nt	0.3%	nt	nt	-1.5%	-3.8%
CCCc1nc(-c2cc3ccc(C)cc3[nH]c2=O)no1	?	-0.6%	6.2%	-9.5%	-3.3%	28.2µM*
COCc1nc(-c2ccc(-c3ccc(C)cc3)nc2OC)no1	-11.3%[2.35 µM]	3.5%	15.7%	-25.5%	?	35.5µM*
CCn1c(-c2ccccc2F)nc2cc(NC(C)=O)cc(C(=O)N3CCNC(=O)C3CC(=O)OC)c21 (stereo not drawn)	nt	-2.1%	nt	nt	nt	nt
COc1c(O)cc2c(c1O)C(=O)CC(c1ccccc1)O2 (stereo not drawn)	-4.6%	nt	0.7%	nt	-16.2%	nt
Cc1cc(C(=O)CN2CCCCC2)c(C)n1-c1ccc(F)cc1	-14.2%	-1.9%	-5.6%	-33.1%	-5.4%	25.1µM*
CCOC(=O)C1CCN(C(=O)COC(=O)c2oc3ccc(OC)cc3c2C)CC1	nt	-0.3%	nt	-16.9%	nt	4.1%
Cc1cc(C)cc(N(CC(=O)Nc2ccc(C)cc2Cl)S(=O)(=O)c2c(C)[nH]c(=O)[nH]c2=O)c1	0.251µM*	-0.3%	nt	-9.1%	-0.6%	0.2%
Cc1cn2c(=O)c(S(=O)(=O)NCc3ccc(F)cc3)c(C)nc2s1	nt	-5.1%	nt	nt	-9.2%	31.6µM*
COc1ccc(S(=O)(=O)NC(CC(=O)NC2CCCC2)c2ccco2)cc1 (stereo not drawn)	-0.9%	-2.6%	-0.6%	19.5%	-13.2%	-1.9%
COC(=O)c1cn([C@@H]2C[C@@H](C(=O)Nc3cccc(SC)c3)N(C3CCCCCC3)C2)nn1	nt	12.9%	nt	nt	nt	nt
C=C[C@@H](C1=CC(=O)C(OC)=C(OC)C1=O)c1ccccc1	-16.9%	nt	-11.0%	nt	nt	nt
CCS(=O)(=O)c1ccccc1C(=O)Nc1ccc(-c2nc3ccccc3s2)cc1	nt	4.0%	nt	nt	0.2%	4.7%
COc1ccc2c(c1)c(=O)oc1cc(OCC(=O)N3CCCC(C)C3)ccc12 (stereo not drawn)	27.9%	-3.5%	-11.7%	4.5%	-11.6%	?
O=[N+]([O-])c1cc(S(=O)(=O)Oc2ccccc2)ccc1Cl	nt	-14.2%	nt	-55.1%	nt	35.5µM*
CNc1nc(C#N)nc(Nc2ccccc2)n1	nt	nt	nt	nt	-9.4%	nt
CC1(C)SC2C(NC(=O)C(c3ccccc3)S(=O)(=O)O)C(=O)N2C1C(=O)O (stereo not drawn)	nt	-4.4%	nt	nt	nt	nt
CC(C)(CC(=O)O)CC(=O)N1CCCN(c2nccc(C(F)(F)F)n2)CC1	6.6%	-7.3%	nt	3.98µM*	9.0%	-3.7%
Nc1c(C(=O)NC2CCCCC2)c2nc3ccccc3nc2n1/N=C/c1ccco1	4.5%	nt	8.2%	nt	-0.9%	nt
COCCn1cc(C(=O)NCCCOC(C)C)c2c3ccccc3n(C)c2c1=O	19.7%	-1.2%	nt	-5.1%	-0.3%	31.6µM*
COc1cc(CN2CCOc3ccc(CN4CCC(O)(c5cccnc5)CC4)cc3C2)cc(OC)c1	nt	-5.9%	nt	nt	nt	nt
CCCCNc1c(-c2ccc(SC3CCCCC3)cc2)nc2cnccn12	nt	13.2%	nt	-34.8%	nt	28.2µM*
SMILES	N370S GC mod	Glioma ERSR ind	CBFb-RUNX1 inh	Integrin act MD	Anesthetic bind	ClpP mod
CCCc1c(C)nc2ccc(OC)cc2c1SCCC(=O)O	-19.4%	-4.7%	-6.5%	4.0%	0.1%	12.6µM*
COc1ccc(-c2csc3ncnc(N4CCN(c5ccccc5O)CC4)c23)cc1	-25.7%	-2.5%	nt	11.8%	?	?
Cc1ccc(-n2ncc3c(SCc4cccc(C)c4)ncnc32)cc1	0.9%	0.5%	2.8%	-8.9%	5.8%	28.2µM*
O=C1CSC(c2cn(-c3ccccc3)nc2-c2cc3ccccc3o2)N1Cc1ccccc1 (stereo not drawn)	6.1%	2.6%	1.0%	?	-6.7%	0.7%
Cc1c(C(=O)N(C)CC2CCCN(C)C2)cnn1-c1nccc(-c2ccco2)n1 (stereo not drawn)	nt	2.5%	nt	nt	nt	nt
O=CN/C=C/c1cc(O)ccc1O	-3.4%	-7.7%	nt	-43.2%	2.1%	22.4µM*
COc1cc(OC)c(/C=C/c2c3ccccc3cc[n+]2C)c(OC)c1	nt	-2.6%	nt	nt	nt	-1.2%
O=C(Nc1ccon1)c1cnc2sccn2c1=O	26.7%	1.1%	-3.1%	18.3%	-11.7%	20µM*
CCOC(=O)N1CCN(CC(O)COCc2ccc(Cl)cc2)CC1 (stereo not drawn)	-18.3%	0.1%	1.8%	14.8%	-5.2%	14.1µM*
COc1ccc2[nH]c(C)c(C(=O)CNc3nccs3)c2c1	nt	-8.0%	nt	nt	nt	-3.0%
CCCn1c(C)cc(C(=O)COc2ccc(C)nc2[N+](=O)[O-])c1C	6.1%	-3.1%	-10.5%	-17.5%	6.8%	0.5%
COc1cccc(-c2nc(NCc3ccccc3OC)c3ccccc3n2)c1	14.1µM*	-2.8%	nt	nt	nt	nt
COc1ccccc1C1CN(Cc2cccnc2)Cc2ccccc2O1 (stereo not drawn)	nt	6.2%	nt	nt	nt	nt
CC(C)(S)C(=O)N[C@H](CS)C(=O)O	nt	-1.2%	nt	nt	nt	nt
Cc1ccc(S(=O)(=O)c2nnn3c2nc(N2CCCCC2)c2sccc23)cc1	nt	-4.3%	nt	nt	-10.2%	-5.9%
Cc1cccc(-n2ncc3c(NCCCN4CCCC4=O)ncnc32)c1	13.0%	-1.7%	-12.6%	-1.6%	-8.7%	28.2µM*
Cc1ncc2c(c1CNC(=O)c1ccccc1F)CCN(C(=O)c1csc(-c3cccs3)n1)C2	nt	-2.0%	nt	nt	nt	nt
Cc1ccccc1NC1=NC(=S)N(c2ccccc2)C12CCCCC2	3.9%	-1.9%	7.8%	0.0%	-11.9%	28.2µM*

Compound activity as filed in PubChem BioAssay.
